# Laboratory results published in PubChem BioAssay (NCI).
# This is part of a sample that, as a whole, favours compounds with a hit. Of some 79,000 tested, about 15% had one in any assay. A number with no mark means an inactive call. The source made the active and inactive calls. Cut-off read from the data, not from the text of the source: active = growth inhibition above about 70%; inactive = the rest.
# Experiment: NCI Yeast Anticancer Drug Screen. Data for the sgs1 strain (AID 173);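 note: 0% = growth of vehicle-only control cultures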
# Settings: S. cerevisiae sgs1 mutant, at 11.0 µM, active compounds read high
# In short: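 Relative growth inhibition, referenced to vehicle, was determined in a yeast strain with a defined alteration affecting DNA damage repair or cell cycle control after compound exposure.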
row,SMILES,growth inhibition
1,COc1ccc(/C=C2\CCc3ccccc3C2=O)cc1OC,-12%
2,O=Cc1ccccc1B(O)O,96% (active)
3,CC(=O)CC[N+](C)(C)C,3%
4,O=C(O)[C@H]1[C@@H](C2CCCCC2)O[C@@H](C2CCCCC2)O[C@H]1C(F)(F)F,1%
5,CN(NC(=O)/C(=C/C=C/c1ccccc1)NC(=O)c1ccccc1)C1=C(Cl)C(=O)[N+](c2ccccc2)=CC1,27%
6,CCCCOc1ccc(Nc2c3ccccc3nc3ccccc23)cc1,87% (active)
7,N#C/C(=C1C=C/C(=N\O)C(Cl)=C\1)c1ccccc1,6%
8,COc1ccc(C(=O)OCCc2ccccc2)cc1,-18%
9,Cc1c2ccncc2c(C)c2c1oc1ccccc12,16%
10,CCCC#CCOC(=O)c1cc([N+](=O)[O-])cc([N+](=O)[O-])c1,99% (active)
11,Nc1nc(Nc2ccccc2)nc(Nc2ccccc2)n1,6%
12,COc1ccc(/C=C2\S/C(=N/Nc3nc(-c4ccccc4)cs3)NC2=O)cc1OC,88% (active)
13,CC(O)CN1C(=O)c2cccc3cc([N+](=O)[O-])cc(c23)C1=O (stereo unspecified),6%
14,Cn1c(COc2ccc(/C=N/NC(=O)CCC(=O)N/N=C/c3ccc(OCc4c[n+]5ccccc5n4C)cc3)cc2)c[n+]2ccccc12,5%
15,COC1=C(N=[N+]=[N-])C(=O)c2ncccc2C1=O,56%
16,CCN(CC)c1ccc(N=Nc2cc(S(=O)(=O)O)ccc2O)c(O)c1,-12%
17,O=C1C(C(O)(C(F)(F)F)C(F)(F)F)CCC1C(O)(C(F)(F)F)C(F)(F)F (stereo unspecified),9%
18,CN(C)CCNC(=O)c1cccc2nc3c(ccc4ccccc43)nc12,1%
19,O=S(=O)(CCC[C@H]1[C@@H](CCOCc2ccccc2)C2CCCN1O2)c1ccccc1 (stereo partly specified),2%
20,CCC(C)/C(C)=N/NC(N)=O (stereo unspecified),3%
21,Nc1c([N+](=O)[O-])cc2c3c(cccc13)CC2,33%
22,CC1=Cc2ccc(C)cc2C(=O)C1=O,65%
23,C=Cc1c(C)c(O)cc2c1-c1ccc(O)c(C)c1CC2,36%
24,NCC(O)CSCc1ccc(Cl)cc1 (stereo unspecified),-16%
25,C[n+]1c(-c2ccc(NC(=O)c3ccc(C(=O)Nc4ccc(-c5cn6ccccc6[n+]5C)cc4)cc3)cc2)cn2ccccc21,29%
26,CNC(=O)OCc1c(COC(=O)NC)c(C)n(-c2ccc(Cl)c(Cl)c2)c1C,1%
27,[O-]c1c2cc(-[n+]3c(-c4ccccc4)cc(-c4ccccc4)cc3-c3ccccc3)cc1COCCOCCOCCOCCOC2,-1%
28,C[Si](C)(C)Cc1ccccc1C(=O)O,5%

# Same assay, conditions: S. cerevisiae sgs1 mutant, at 33.0 µM, active compounds read high
row,SMILES,growth inhibition
1,COc1ccc(/C=C2\CCc3ccccc3C2=O)cc1OC,35%
2,O=Cc1ccccc1B(O)O,99% (active)
3,CC(=O)CC[N+](C)(C)C,3%
4,O=C(O)[C@H]1[C@@H](C2CCCCC2)O[C@@H](C2CCCCC2)O[C@H]1C(F)(F)F,1%
5,CN(NC(=O)/C(=C/C=C/c1ccccc1)NC(=O)c1ccccc1)C1=C(Cl)C(=O)[N+](c2ccccc2)=CC1,70% (active)
6,CCCCOc1ccc(Nc2c3ccccc3nc3ccccc23)cc1,98% (active)
7,N#C/C(=C1C=C/C(=N\O)C(Cl)=C\1)c1ccccc1,16%
8,COc1ccc(C(=O)OCCc2ccccc2)cc1,-2%
9,Cc1c2ccncc2c(C)c2c1oc1ccccc12,93% (active)
10,CCCC#CCOC(=O)c1cc([N+](=O)[O-])cc([N+](=O)[O-])c1,99% (active)
11,Nc1nc(Nc2ccccc2)nc(Nc2ccccc2)n1,57%
12,COc1ccc(/C=C2\S/C(=N/Nc3nc(-c4ccccc4)cs3)NC2=O)cc1OC,95% (active)
13,CC(O)CN1C(=O)c2cccc3cc([N+](=O)[O-])cc(c23)C1=O (stereo unspecified),15%
14,Cn1c(COc2ccc(/C=N/NC(=O)CCC(=O)N/N=C/c3ccc(OCc4c[n+]5ccccc5n4C)cc3)cc2)c[n+]2ccccc12,16%
15,COC1=C(N=[N+]=[N-])C(=O)c2ncccc2C1=O,84% (active)
16,CCN(CC)c1ccc(N=Nc2cc(S(=O)(=O)O)ccc2O)c(O)c1,-1%
17,O=C1C(C(O)(C(F)(F)F)C(F)(F)F)CCC1C(O)(C(F)(F)F)C(F)(F)F (stereo unspecified),28%
18,CN(C)CCNC(=O)c1cccc2nc3c(ccc4ccccc43)nc12,30%
19,O=S(=O)(CCC[C@H]1[C@@H](CCOCc2ccccc2)C2CCCN1O2)c1ccccc1 (stereo partly specified),19%
20,CCC(C)/C(C)=N/NC(N)=O (stereo unspecified),3%
21,Nc1c([N+](=O)[O-])cc2c3c(cccc13)CC2,45%
22,CC1=Cc2ccc(C)cc2C(=O)C1=O,99% (active)
23,C=Cc1c(C)c(O)cc2c1-c1ccc(O)c(C)c1CC2,98% (active)
24,NCC(O)CSCc1ccc(Cl)cc1 (stereo unspecified),7%
25,C[n+]1c(-c2ccc(NC(=O)c3ccc(C(=O)Nc4ccc(-c5cn6ccccc6[n+]5C)cc4)cc3)cc2)cn2ccccc21,83% (active)
26,CNC(=O)OCc1c(COC(=O)NC)c(C)n(-c2ccc(Cl)c(Cl)c2)c1C,97% (active)
27,[O-]c1c2cc(-[n+]3c(-c4ccccc4)cc(-c4ccccc4)cc3-c3ccccc3)cc1COCCOCCOCCOCCOC2,18%
28,C[Si](C)(C)Cc1ccccc1C(=O)O,65%
